DT40 TDP1 no CPT – qHTS for Inhibitors of human tyrosyl-DNA phosphodiesterase 1 (TDP1): qHTS in cells in absence of CPT; DT40 Tdp1-/- hTDP1 cells, no CPT, ATP luminescence, 48 h; 15% of 420,000 active; AID 686978, 2013; Potency, µM (doses to about 46.2 µM), usual class: inhibitors; note: nearly all actives have a fitted effect of over 55% in size
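Luminescent ATP content (CellTiter-Glo) served as the growth readout. Knockout chicken DT40 cells expressing human TDP1 were exposed to compounds without camptothecin for a minimum 48 hr at 37 °C.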
DT40 TDP1 CPT – growth inhibition of DT40 Tdp1-/-;hTDP1 cells with camptothecin (screen for TDP1 inhibitors). chicken DT40 Tdp1-/-;hTDP1 cells + 20 nM CPT, ATP luminescence, 48 h. Potency, µM (top dose mostly 46.2 µM), actives largely listed as inhibitors. 12% of 420,000 active. AID 686979; note: nearly all actives have a fitted effect of over 55% in size
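Chicken DT40 Tdp1-/- cells stably complemented with human TDP1 were seeded at 400 cells/well in medium containing 20 nM camptothecin, exposed to pin-transferred compounds, and grown at 37 °C for at least 48 hr. Viability was read as ATP luminescence.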
ATXN viability – reduces viability in counter-screen for ATXN expression inhibitors; S2 cells (HEK-293 line with an ATXN2-luciferase reporter) viability, CellTiter-Fluor protease fluorescence, 24 h; Potency, µM (top dose mostly 56.7 µM), most hits filed as cytotoxic; 0.49% of 400,000 active; note: nearly all actives have a fitted effect of over 40% in size
TGFb inhibitor – inhibitors of TGF-b signaling; HepG2 CAGA-GFP TGF-b/SMAD3 reporter, GFP fluorescence, 18 h; TGF-beta stimulated, 500 pg/mL final; Potency, µM (series often up to 46.1 µM), actives largely listed as inhibitors; 1.2% of 410,000 active; AID 588855; note: nearly all actives have a fitted effect of over 65% in size
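Using HEPG2 CAGA-GFP reporter cells at 1000 cells/well, we pinned test compounds, stimulated with recombinant TGF-beta (500 pg/mL final) and measured total well GFP after 18 h.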
HepG2 tox – counter-screen for TGF-b inhibitors: cytotoxicity in HepG2 cells; HepG2 CAGA-GFP viability, ATP luminescence, 18 h; 0.76% of 410,000 active; Potency, µM (titrated, usually from 46.1 µM), hits mostly cytotoxic; AID 588856
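HepG2 CAGA-GFP cells (1000/well, DMEM with 1% FBS) received compound, then TGF-beta at 500 pg/mL final, and were incubated 18 hours at 37 degrees C. Viability was read by CellTiter-Glo luminescence. Media-only wells were set as complete cell-killing and DMSO as no toxicity.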
ATXN2 expr inh – inhibitors of ATXN2 expression | HEK-293 ATXN2-luciferase reporter, luminescence, 24 h | Potency, µM (highest dose often 57 µM), usual class: inhibitors | 0.72% of 360,000 active | AID 1745845; note: nearly all actives have a fitted effect of over 55% in size
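qHTS (up to 57 uM final) was run with 24 h compound exposure of reporter cells at 37 °C. Each well was multiplexed: SteadyGlo luminescence measured ATXN2-luciferase expression after a fluorogenic Gly-Phe-AFC viability readout (25 uM final).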
Large screens that a line does not name were inactive; ! = a repeat was not active. Hits are enriched below; roughly 17% of the tested compounds scored in any of these assays. Calls come from the whole dose curve; as a rule, active = well fitted curve in the direction sought with a large enough effect; inconclusive = small, poorly fitted or top-dose-only effect, or another doubt; inactive = no such curve, though single readings can be large; an effect the other way counts as inactive or inconclusive.

COc1ccccc1C1CCCN1Cc1nc(-c2ccc(C)s2)oc1C (centres undefined)	DT40 TDP1 no CPT inconclusive, DT40 TDP1 CPT 18µM, TGFb inhibitor inconclusive (no result: ATXN viability)
COc1cc2c(cc1OC)CN(C(=O)c1cccs1)CC2	DT40 TDP1 no CPT inconclusive
CCN(CC1COc2ccccc2O1)S(=O)(=O)c1ccc(C)cc1 (centres undefined)	DT40 TDP1 no CPT inconclusive, DT40 TDP1 CPT inconclusive, TGFb inhibitor inconclusive
C(=N/Nc1nc(-c2ccccc2)cc(-c2ccccc2)n1)/c1cccnc1	DT40 TDP1 no CPT 16µM, DT40 TDP1 CPT inconclusive
O=C1C(=Cc2ccccn2)CCc2ccccc21	DT40 TDP1 no CPT 4.1µM, DT40 TDP1 CPT 15µM, ATXN viability inconclusive, TGFb inhibitor 10µM, HepG2 tox 13µM (no result: ATXN2 expr inh)
O=c1c2sc3ccccc3c2n(Cc2cccc(Cl)c2)c(=O)n1Cc1ccc(F)cc1	DT40 TDP1 no CPT 6.51µM, DT40 TDP1 CPT 10.3µM (no result: ATXN viability, ATXN2 expr inh)
CCOC(=O)[C@@H](C)NS(=O)(=O)N(Cc1ccccc1)[C@H](C(=O)OC)C(C)C	DT40 TDP1 no CPT inconclusive, DT40 TDP1 CPT inconclusive, TGFb inhibitor inconclusive
COC(=O)c1ccc(N2CCOCC2)c(NC(=O)c2ccc3c(c2)OCO3)c1	DT40 TDP1 no CPT inconclusive
COC(=O)C1=C(C)N(Cc2ccccc2)C(=NCc2cccc(C(F)(F)F)c2)N[C@H]1c1cccc(C(F)(F)F)c1	DT40 TDP1 no CPT 3.7µM, DT40 TDP1 CPT 3.3µM, ATXN viability 18µM, TGFb inhibitor 10µM, HepG2 tox 18µM, ATXN2 expr inh 28µM
Cc1cc(C(=O)CN2C(=O)NC(C)(c3cc(F)ccc3F)C2=O)c(C)n1C1CC1 (centres undefined)	DT40 TDP1 no CPT 16µM, DT40 TDP1 CPT inconclusive
CN1CCCC(C)(C(=O)Nc2ccc(-n3cccc3)cc2)C1 (centres undefined)	none
Cc1nc(SCC(=O)N2CCN(c3ccccc3)CC2)n[nH]1	none
Cc1cn([C@@H]2O[C@H](CO)[C@@H](O)[C@H]2F)c(=O)[nH]c1=O	none (no result: DT40 TDP1 no CPT, DT40 TDP1 CPT, TGFb inhibitor, HepG2 tox)
Cc1ccc(NC(=O)c2cc(S(=O)(=O)N3CCCCCC3)ccc2F)cc1F	DT40 TDP1 no CPT inconclusive, DT40 TDP1 CPT 8.2µM
CC1=C(C(=O)Nc2cccc(C)c2C)C2(CCCCC2)OC1=O	none (no result: ATXN viability, TGFb inhibitor, ATXN2 expr inh)
CN(Cc1ccccc1F)C(=O)COc1ccc(C(=O)c2ccccc2)cc1	DT40 TDP1 no CPT 21µM, DT40 TDP1 CPT 23µM, TGFb inhibitor inconclusive
O=C(C[n+]1ccccc1)Nc1cc(C(F)(F)F)ccc1Cl	none
Cc1nc(CN2CCN(C(=O)c3ccc(C(C)(C)C)cc3)CC2)cs1	DT40 TDP1 no CPT 10µM, DT40 TDP1 CPT inconclusive
CCOC(=O)C1=C(O)/C(=C/c2cn(CC(=O)N3CCCC3)c3ccccc23)SC1=Nc1ccccc1	DT40 TDP1 no CPT 18.4µM, DT40 TDP1 CPT 18.4µM, ATXN viability inconclusive, ATXN2 expr inh inconclusive
Cc1cc(C(=O)COC(=O)Cc2n[nH]c(=O)c3ccccc23)c(C)n1-c1cccc(C(F)(F)F)c1	DT40 TDP1 no CPT 16µM, DT40 TDP1 CPT inconclusive, TGFb inhibitor inconclusive
COC(=O)[C@H](C)NC(=O)Nc1ccc(Oc2ccccc2)cc1	DT40 TDP1 no CPT 6.3µM, DT40 TDP1 CPT inconclusive
COc1ccccc1/C=C/c1nc(C#N)c(N2CCN(c3ccccc3)CC2)o1	DT40 TDP1 no CPT inconclusive, DT40 TDP1 CPT inconclusive
CC1=C(C(=O)N(C)C)CC(CC(=O)NCCc2ccccn2)C(=O)N1Cc1ccc(F)cc1 (centres undefined)	DT40 TDP1 no CPT inconclusive
COc1ccc(-c2ccc(SCC(=O)c3ccc(F)cc3)nn2)cc1OC	DT40 TDP1 no CPT inconclusive, DT40 TDP1 CPT inconclusive
C[C@H](O)Cc1cc2ccccc2c(=O)o1	TGFb inhibitor inconclusive
COc1ccc(OC)c(-c2nnc(SCC(=O)N3CCCC3)o2)c1	none
COc1ccc(NC(=O)/C(C#N)=C/c2ccc(-c3ccc(Cl)c(C(=O)O)c3)o2)cc1	DT40 TDP1 no CPT inconclusive, DT40 TDP1 CPT 18µM
CCN1C(=O)[C@H]2[C@@H](c3ccc(C)cc3)N[C@]3(CCCN(Cc4ccccc4)C3=O)[C@H]2C1=O	DT40 TDP1 no CPT inconclusive
Cc1cc(NC(=O)c2cc(-c3ccco3)on2)nn1Cc1ccc(Cl)cc1	DT40 TDP1 no CPT 26µM, DT40 TDP1 CPT 21µM
C[C@@H]1CN([C@@H](C)CO)S(=O)(=O)c2ccc(Br)cc2O[C@H]1CN(C)C(=O)c1ccccc1	DT40 TDP1 no CPT inconclusive, DT40 TDP1 CPT inconclusive
COCOCCn1cc(CN2CCS(=O)(=O)N(Cc3ccc(-c4ccc(C)cc4)cc3)C(C(C)C)C2=O)nn1 (centres undefined)	DT40 TDP1 no CPT inconclusive, DT40 TDP1 CPT inconclusive
Cc1c(C(=O)N(C)Cc2ccccc2)oc2ccc(S(=O)(=O)N3CCCC3)cc12	DT40 TDP1 no CPT inconclusive
Cc1cc(C)n(-c2nc3ccccc3c(=O)n2OCC#N)n1	DT40 TDP1 no CPT 0.651µM, DT40 TDP1 CPT 0.651µM, ATXN viability inconclusive, TGFb inhibitor inconclusive, ATXN2 expr inh inconclusive
Cc1ccc(C(=O)NCC(c2ccco2)N2CCc3ccccc3C2)cc1 (centres undefined)	DT40 TDP1 no CPT inconclusive, DT40 TDP1 CPT inconclusive
CCn1c(COc2cccc(C)c2C)nnc1SCC(=O)N1CCN(c2ccc(OC)cc2)CC1	DT40 TDP1 no CPT 20.6µM, DT40 TDP1 CPT 20.6µM
CCOc1ccccc1NC(=O)CSc1nc(-c2cccs2)cc(C(F)(F)F)n1	none
Cc1c(C(=O)N2CCCCC2)c(S(=O)(=O)NCCc2ccc(Cl)cc2)c(C)n1C	DT40 TDP1 no CPT 21µM, DT40 TDP1 CPT inconclusive (no result: ATXN2 expr inh)
CCOC(=O)c1c(Oc2ccc(C(C)=O)cc2)nnc(-c2ccccc2)c1-c1ccccc1	DT40 TDP1 no CPT 25.9µM, DT40 TDP1 CPT 20.6µM, ATXN viability inconclusive, TGFb inhibitor inconclusive, ATXN2 expr inh inconclusive
Cc1cc(NC(=O)CCSc2nc(-c3ccco3)cc(C(F)(F)F)n2)n(-c2ccccc2)n1	DT40 TDP1 CPT inconclusive, TGFb inhibitor inconclusive
CCOC(=O)C1=C(C)NC(=O)NC1c1ccccc1OCc1c(F)cccc1Cl (centres undefined)	DT40 TDP1 no CPT 16µM, DT40 TDP1 CPT 23µM, TGFb inhibitor inconclusive
O=C(/C=C/c1ccco1)Nc1ccc(Oc2ccc(Cl)cc2)cc1	DT40 TDP1 no CPT 3.3µM, DT40 TDP1 CPT 4.1µM, ATXN viability inconclusive
